Bioassay records: PubChem BioAssay, several laboratories
Hits are enriched below; roughly 3.8% of the tested compounds scored in any of these assays.
PAFAH2 inh = inhibitors of human PAFAH2. recombinant PAFAH2, FP-rhodamine activity probe, fluorescence polarization. inhibition, % at 3.39 µM. 0.99% of 340,000 active;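 active = inhibition above the mean over all tested compounds plus 3 SD, cut at about 30% in these data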;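 also: inhibitors block probe labeling of enzyme so polarization drops; 0% = enzyme with DMSO and 100% = wells lacking PAFAH2 protein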
DSG3 Ab inh = inhibitors of pemphigus antibody binding to human desmoglein-3. P32926. DSG3-coupled beads, scFv-anti-DSG3-GFP binding, flow cytometry; stronger effect = lower value. binding (percent of control), % at 10 µM. 0.48% of 310,000 active. AID 588358;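 active = binding more than 3 SD below its plate's average and above zero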;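 also: hits lower antibody fragment binding to DSG3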
pPAFAH FP inh = inhibitors of human plasma PAF acetylhydrolase (pPAFAH); Q13093; recombinant pPAFAH, FP-rhodamine probe fluorescence polarization; inhibition, % at 3.39 µM; 1.5% of 330,000 active;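 active = inhibition above the mean inhibition across the screen plus 3 SD, cut at about 25% in these data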;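 also: inhibitors block binding of the rhodamine activity-based probe so polarization drops; 0% = enzyme with DMSO and 100% = wells lacking pPAFAH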
PfM18AAP inh-1 = PfM18AAP enzyme inhibition. AID 1822. 1.2% of 290,000 active. inhibition, % at 7.35 µM. recombinant PfM18AAP, H-Glu-NHMec fluorogenic cleavage;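 active = inhibition above the campaign mean inhibition over all tested compounds plus 3 SD, cut at about 28% in these data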;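 also: 0% = plate median of test compound wells and 100% = 2 mM ZnCl2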
PAFAH1B3 FP inh = blocks human PAF acetylhydrolase 1B catalytic subunit 3. recombinant PAFAH1B3, FP-rhodamine probe, fluorescence polarization. inhibition, % at 3.39 µM. 0.28% of 340,000 active. AID 492972;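 active = inhibition above the screen-wide average of all tested compounds plus 3 SD, cut at about 25% in these data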;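 also: 0% = enzyme with DMSO only and 100% = wells lacking PAFAH1B3 protein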
Target sequence (Q15102 whole entry, looked up): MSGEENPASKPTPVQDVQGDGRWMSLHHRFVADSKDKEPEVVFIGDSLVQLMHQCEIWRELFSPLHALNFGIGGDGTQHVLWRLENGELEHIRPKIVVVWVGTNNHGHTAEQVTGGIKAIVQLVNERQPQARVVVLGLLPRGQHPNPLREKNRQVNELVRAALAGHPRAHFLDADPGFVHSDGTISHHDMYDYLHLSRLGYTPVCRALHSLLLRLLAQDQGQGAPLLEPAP
PAFAH1B2 inh = blocks human PAF acetylhydrolase 1b catalytic subunit 2; P68402; recombinant PAFAH1B2, FP-rhodamine activity probe, fluorescence polarization; inhibition, % at 3.39 µM; 1.2% of 340,000 active; AID 492953;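 active = inhibition above the mean of all tested compounds plus 3 SD, cut at about 24% in these data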;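 also: 0% = enzyme with DMSO and 100% = wells lacking PAFAH1B2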
Target sequence (P68402 whole entry, looked up): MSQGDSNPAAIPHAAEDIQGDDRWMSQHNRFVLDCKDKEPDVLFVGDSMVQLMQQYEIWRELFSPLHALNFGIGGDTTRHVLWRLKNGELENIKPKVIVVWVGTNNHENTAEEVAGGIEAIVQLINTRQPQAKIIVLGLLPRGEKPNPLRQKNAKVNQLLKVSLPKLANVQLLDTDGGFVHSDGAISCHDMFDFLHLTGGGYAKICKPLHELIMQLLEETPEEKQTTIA
PfM18AAP inh-2 = PfM18AAP inhibition, confirmation. shares compounds with PfM18AAP inh-1. recombinant PfM18AAP, H-Glu-NHMec fluorogenic cleavage. inhibition, % at 7.35 µM. 28% of 2,400 active. AID 2170;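 active = mean inhibition over replicate wells above the hit cutoff set for the earlier primary screen, cut at about 29% in these data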;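 also: 0% = median of test compound wells and 100% = 2 mM ZnCl2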
CTSL1 counter = Cathepsin L (human) inhibition, confirmation | shares compounds with PfM18AAP inh-1 | inhibition, % at 5.96 µM | purified cathepsin L1, Z-Leu-Arg-MCA fluorescence | AID 2178 | 2,400 tested, under 10 active;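 active = average inhibition across replicates above the hit cutoff set in the earlier primary screen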;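 also: 0% = median of test compound wells and 100% = Z-Phe-Ala-diazomethylketone 1 µM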
Target sequence (P07711 whole entry, looked up): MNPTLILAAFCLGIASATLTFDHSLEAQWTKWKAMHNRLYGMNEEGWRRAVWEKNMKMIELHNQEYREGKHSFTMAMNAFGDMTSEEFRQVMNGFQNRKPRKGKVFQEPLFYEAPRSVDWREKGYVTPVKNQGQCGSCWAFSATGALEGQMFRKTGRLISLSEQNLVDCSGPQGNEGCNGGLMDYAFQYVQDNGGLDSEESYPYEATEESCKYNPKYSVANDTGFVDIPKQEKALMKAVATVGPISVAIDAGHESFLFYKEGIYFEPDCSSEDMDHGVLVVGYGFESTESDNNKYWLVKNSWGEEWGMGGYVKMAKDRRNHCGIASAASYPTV
* hit, by the source's call.

How did O=C(COC(=O)c1ccc[nH]c1=O)NC1CCCC1 do in these assays?
PAFAH2 inh: -2.0; DSG3 Ab inh: 116.8; pPAFAH FP inh: 1.7; PfM18AAP inh-1: 5.1; PAFAH1B3 FP inh: 0.1; PAFAH1B2 inh: 0.6

How did COc1cccc(-c2nn(-c3ccccc3)cc2CN2CCCO2)c1 do in these assays?
PAFAH2 inh: -0.4; DSG3 Ab inh: 100.5; pPAFAH FP inh: 3.3; PfM18AAP inh-1: 3.4; PAFAH1B3 FP inh: 7.2; PAFAH1B2 inh: -2.1

What do the screens show for `O=C(Cc1ccccc1)NCC(=O)OCC(=O)c1ccc([N+](=O)[O-])cc1`?
PAFAH2 inh: 9.1; pPAFAH FP inh: -1.1; PfM18AAP inh-1: 39.5*; PAFAH1B3 FP inh: 5.2; PAFAH1B2 inh: 2.5; PfM18AAP inh-2: 4.1; CTSL1 counter: -9.6

What do the screens show for `CCN(CC)c1nc(C=Cc2ccc(N(C)C)cc2)c2nccnc2n1`?
DSG3 Ab inh: 235.9

How did COc1ccc(C(=O)NNC(=S)NC(=O)c2ccc(F)cc2)cc1Br do in these assays?
DSG3 Ab inh: 107.2; pPAFAH FP inh: 4.5

Results for CC(=O)/C(=N\Nc1ccc(C)cc1)N1CCOCC1 ?
PAFAH2 inh: 1.3; DSG3 Ab inh: 103.5; pPAFAH FP inh: 8.4; PfM18AAP inh-1: 55.2*; PAFAH1B3 FP inh: -7.3; PAFAH1B2 inh: -1.4; PfM18AAP inh-2: -46.4; CTSL1 counter: 5.9

Results for O=c1ccc2cc(O)c(O)cc2o1 ?
PAFAH2 inh: -3.0; DSG3 Ab inh: 92.7; pPAFAH FP inh: 4.4; PfM18AAP inh-1: 41.9*; PAFAH1B3 FP inh: 9.1; PAFAH1B2 inh: 0.6; PfM18AAP inh-2: 30.5*; CTSL1 counter: 1.6

What do the screens show for `Cc1cccc(NC(=O)CSc2nc3[nH]ncc3c(=O)n2-c2ccccc2)c1`?
pPAFAH FP inh: -1.1; PfM18AAP inh-1: 35.9*; PfM18AAP inh-2: -1.6; CTSL1 counter: 3.4

Results for CCN(CC(=O)NCc1ccc(Cl)cc1)C(=O)CN1C(=O)NC(C)(c2ccccc2)C1=O (configuration not stated) ?
PAFAH2 inh: -7.0; DSG3 Ab inh: 105.8; pPAFAH FP inh: 6.5; PfM18AAP inh-1: -1.7; PAFAH1B3 FP inh: -0.7; PAFAH1B2 inh: 5.7

How did C/C(=N\Nc1ncc(Cl)cc1Cl)c1ccc(N2CCOCC2)cc1 do in these assays?
PAFAH2 inh: 5.0; DSG3 Ab inh: 104.8; pPAFAH FP inh: -10.4; PfM18AAP inh-1: 52.1*; PAFAH1B3 FP inh: 8.8; PAFAH1B2 inh: 4.2; PfM18AAP inh-2: 5.3; CTSL1 counter: 0.7

Results for Cc1cc(N/N=C/c2ccc(O)cc2)nc(NS(=O)(=O)c2ccccc2)n1 ?
PAFAH2 inh: 5.4; DSG3 Ab inh: 109.1; pPAFAH FP inh: 13.9; PfM18AAP inh-1: 43.3*; PAFAH1B3 FP inh: 6.6; PAFAH1B2 inh: -0.9; PfM18AAP inh-2: -43.4; CTSL1 counter: 5.2

Results for CC1CCC(NC(=O)CCC(=O)N2CC(C)Oc3ccccc32)CC1 (configuration not stated) ?
PAFAH2 inh: 5.5; DSG3 Ab inh: 102.4; pPAFAH FP inh: 3.5; PfM18AAP inh-1: -0.4; PAFAH1B3 FP inh: 4.1; PAFAH1B2 inh: 6.6

What do the screens show for `NS(=O)(=O)c1ccc(NC(=S)NC2CCCCC2)cc1`?
PAFAH2 inh: 3.1; DSG3 Ab inh: 102.4; pPAFAH FP inh: 0.8; PfM18AAP inh-1: 42.6*; PAFAH1B3 FP inh: -2.5; PAFAH1B2 inh: 4.8; PfM18AAP inh-2: -3.8; CTSL1 counter: 0.9

How did CC(=O)NC(=S)NNC(=O)CCc1ccccc1 do in these assays?
PAFAH2 inh: -7.1; DSG3 Ab inh: 96.1; pPAFAH FP inh: 1.5; PfM18AAP inh-1: 7.1; PAFAH1B3 FP inh: 0.2; PAFAH1B2 inh: 1.2

How did CCCCNC(=O)NNC(=O)c1ccoc1C do in these assays?
PAFAH2 inh: 4.2; DSG3 Ab inh: 108.0; pPAFAH FP inh: 1.5; PfM18AAP inh-1: 25.9; PAFAH1B3 FP inh: 9.8; PAFAH1B2 inh: 4.1

What do the screens show for `CC1C/C(=C/c2cccs2)C(=O)/C(=C/c2cccs2)C1` (configuration not stated)?
PAFAH2 inh: -5.5; DSG3 Ab inh: 101.2; pPAFAH FP inh: 15.8; PfM18AAP inh-1: 2.3; PAFAH1B3 FP inh: -5.2; PAFAH1B2 inh: -5.9

What do the screens show for `Cc1cc(NC(=O)CSCC(=O)Nc2cc(C(F)(F)F)ccc2N2CCCC2)no1`?
PAFAH2 inh: 8.4; DSG3 Ab inh: 97.9; pPAFAH FP inh: 2.3; PAFAH1B3 FP inh: -5.5; PAFAH1B2 inh: 5.1

How did COc1cc(-c2cc(=O)c3c(O)c(OC)c(OC)c(O)c3o2)ccc1O do in these assays?
PAFAH2 inh: 7.2; pPAFAH FP inh: 26.4*; PfM18AAP inh-1: 49.1*; PAFAH1B3 FP inh: 25.5; PAFAH1B2 inh: 6.2; PfM18AAP inh-2: 31.7*; CTSL1 counter: 2.8

Results for Cc1ccc(NC(=O)c2sc3nc(N4CCOCC4)c4c(c3c2N)CC(C)(C)OC4)cc1 ?
PAFAH2 inh: 6.9; DSG3 Ab inh: 107.8; pPAFAH FP inh: 1.1; PfM18AAP inh-1: 38.6*; PAFAH1B3 FP inh: 7.4; PAFAH1B2 inh: 1.7; PfM18AAP inh-2: -55.1; CTSL1 counter: 2.3

What do the screens show for `COc1ccc(CCN2CC(=O)NC(=O)C2)cc1OC`?
DSG3 Ab inh: 100.2

How did CCOc1cccc2cc(-c3nnc(NCc4ccco4)s3)c(=O)oc12 do in these assays?
PAFAH2 inh: -9.7; DSG3 Ab inh: 96.9; pPAFAH FP inh: 5.6; PfM18AAP inh-1: 32.5*; PAFAH1B3 FP inh: 1.5; PAFAH1B2 inh: -2.2; PfM18AAP inh-2: -13.5; CTSL1 counter: 1.9

Results for CC(C(=O)N(C)C1CCS(=O)(=O)C1)N1C(=O)/C(=C/c2ccc(F)cc2)SC1=S (configuration not stated) ?
PAFAH2 inh: 5.3; DSG3 Ab inh: 103.2; pPAFAH FP inh: -6.2; PfM18AAP inh-1: 13.8; PAFAH1B3 FP inh: 1.2; PAFAH1B2 inh: 3.1

How did COC(=O)c1ccc(C(=O)OC)c(NC(=O)COc2ccccc2OC)c1 do in these assays?
PAFAH2 inh: 2.0; pPAFAH FP inh: 8.4; PfM18AAP inh-1: 1.2; PAFAH1B3 FP inh: 10.9; PAFAH1B2 inh: -0.4

How did Cc1ccc(-c2csc(N/N=C/c3ccco3)n2)c(C)c1 do in these assays?
PAFAH2 inh: -1.2; DSG3 Ab inh: 100.1; pPAFAH FP inh: 3.8; PfM18AAP inh-1: 32.6*; PAFAH1B3 FP inh: -2.9; PAFAH1B2 inh: -2.2; PfM18AAP inh-2: -60.1; CTSL1 counter: 2.5

Results for COc1cccc(NC(=O)NC2(C(F)(F)F)Oc3ccccc3O2)c1 ?
PAFAH2 inh: 7.8; pPAFAH FP inh: 5.9; PfM18AAP inh-1: 66.9*; PAFAH1B3 FP inh: 5.2; PAFAH1B2 inh: 5.2; PfM18AAP inh-2: 34.4*; CTSL1 counter: -0.9
